From PubChem BioAssay
tim10-1 inh – tim10-1 yeast growth inhibition. AID 463190. inhibition, % at 20 µM. 2.2% of 330,000 active. S. cerevisiae tim10-1 ts strain growth, BacTiter-Glo, 24 h;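 active = inhibition of at least 40%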;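 note: mutant grown at 25 °C; 0% = DMSO wells with yeast and 100% = wells holding no yeast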
TIM10 inh – inhibits growth of TIM10 yeast strain | S. cerevisiae TIM10 strain growth, BacTiter-Glo luminescence, 24 h | inhibition, % at 10 µM | 1.4% of 330,000 active;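 active = inhibition of 40% or more at the single tested concentration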;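 note: wild-type TIM10 isogenic control strain grown at permissive 25 °C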
SKKanGAS inh – inhibitors of SKKanGAS S. pyogenes growth in kanamycin (SK-promoter or general growth effect); BacTiter-Glo, 6 h; inhibition, % at 7.5 µM; 1.3% of 300,000 active; AID 1662;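 active = mean replicate score, as percent of positive control median, at least 50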;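 note: strain carries kanamycin resistance gene driven by streptokinase promoter and grows in 40 µg/ml kanamycin; loss of luminescence reflects streptokinase promoter inhibition or plain growth inhibition; 0% = median of DMSO wells and 100% = positive control at its reference dose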
PfHsp90 yeast 2 – inhibits growth of yeast expressing Plasmodium falciparum Hsp90. S. cerevisiae expressing PfHsp90, BacTiter-Glo ATP, 48 h; yeast lacking PDR1 and PDR3 efflux regulators. inhibition, % at 9.4 µM. 0.32% of 310,000 active;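 active = every replicate shows inhibition above about 80%, whatever the replicate mean, limit read from the data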;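 note: 0% = DMSO neutral controls and 100% = 20 µM radicicol positive controls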
tim23-1 inh – inhibits growth of tim23-1 mutant yeast; 1.3% of 330,000 active; AID 463212; inhibition, % at 20 µM; S. cerevisiae tim23-1 growth, BacTiter-Glo luminescence, 24 h;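 active = growth inhibition of the mutant yeast at or above 50%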;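 note: temperature-sensitive mutant grown at 25 °C; plate controls were DMSO-treated mutant yeast for no effect and medium wells lacking yeast for full effect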
NLRP3 yeast inh – inhibitors of NALP3 inflammasome in yeast. Yeast reconstituted NLRP3/ASC/caspase-1, beta-gal luminescence, 24 h. inhibition, % at 10 µM. 0.39% of 330,000 active;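 active = inhibition of 50% or more; inactive = inhibition below 50%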;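 note: plate controls were induced DMSO wells for no effect and uninduced yeast grown without galactose for full effect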
TIM10 conf – TIM10 yeast growth inhibition, confirmed | shares compounds with TIM10 inh | S. cerevisiae tim10 strain growth, BacTiter-Glo luminescence, 24 h | inhibition, % at 10 µM | 63% of 4,600 active | AID 463215;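 active = inhibition of yeast growth at or above a set limit in either of two replicates at 10 µM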;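 note: this counterscreen used the strain with wild-type TIM10; 0% = yeast with DMSO and 100% = medium wells lacking yeast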
Starred values were filed as active, the others as inactive; x = not tested or not shown. Compounds with a hit are over-represented: about 4.6% of the library has one in this group of screens.

SMILES	tim10-1 inh	TIM10 inh	SKKanGAS inh	PfHsp90 yeast 2	tim23-1 inh	NLRP3 yeast inh	TIM10 conf
Cc1ccccc1N(C(=O)CNC(=O)c1ccco1)C(C(=O)NC1CCCCC1)c1cccnc1 (stereo unspecified)	-22	-18	-2	4	-26	8	x
O=C(OCc1ccccc1)/C(=C(\O)c1ccccc1Br)c1ccc(-c2ccccc2)cn1	-18	15	6	-8	-3	10	x
CC(C)Cc1csc(NC(=O)c2ccccc2Cl)c1C(=O)O	12	6	31	0	10	-15	x
Cc1ccc(CNC(=S)NC2CCC(C(C)(C)C)CC2)cc1 (stereo unspecified)	36	42*	66*	-71	43	31	18
COc1ccc(CN(CCC(C)C)S(=O)(=O)c2ccccc2Br)cc1	21	-21	x	15	34	x	x
CN(CCc1ccccn1)S(=O)(=O)c1ccc(F)cc1	-1	-1	-6	23	10	11	x
COc1ccc(CCN2CC(C(=O)NCCN3CCOC3=O)CCC2=O)cc1 (stereo unspecified)	3	13	0	2	6	9	x
CC(=O)Nc1ccc(-c2nnn(CC(=O)c3ccccc3)n2)cc1Cl	-3	47*	-1	0	20	-3	36*
COc1ccc(CCNC(=O)c2ccc3c(c2)S(=O)(=O)N=C2CCCCCN23)cc1	10	5	22	13	5	12	x
CN(C)C(CNC(=O)CCc1c[nH]c2ccccc12)c1ccccc1 (stereo unspecified)	9	-19	-5	0	5	6	x
CC(C)(C)c1nnc(NC(=S)Nc2ccccc2)s1	35	45*	22	32	28	49	24
O=S(=O)(/N=C(/Nc1cccc2ccccc12)c1ccccc1)c1cccs1	24	43*	0	-7	30	-29	23
Cc1cc(C(=O)CCl)c(C)n1Cc1ccco1	38	46*	0	x	34	-83	34*
Cn1c(SCc2ccc3c(c2)OCO3)nnc1-c1ccccc1	-3	97*	-1	-5	30	24	11
Cc1cccc(Nc2ncnc3ccc(Br)cc23)c1	39	29	0	-11	45	17	x
O=C1CN(C(=O)COC(=O)CCC(=O)c2ccc3c(c2)OCCO3)c2ccccc2N1	9	-12	-20	13	9	18	x
CCOC(=O)c1cnc2c(ccc3ccccc32)c1NCCO	38	61*	-2	3	49	30	69*
Fc1ccc(C(c2nnnn2C2CCCC2)N2CCc3ccccc32)cc1 (stereo unspecified)	30	45*	9	x	26	-15	18
O=C(NC(=S)Nc1ccccc1)c1cc(-c2ccccc2)nc2ccccc12	33	36	12	-16	21	17	x
Cc1ccccc1C(=O)NNC(=S)NC(=O)c1ccccc1	37	10	48	-43	-7	25	x
CC(C)c1nc2oc3c(NCc4cccnc4)ncnc3c2c2c1CCC2	26	10	-22	-10	-10	-2	x
CC1CCCC(NC(=O)COC(=O)c2ccc([N+](=O)[O-])s2)C1C (stereo unspecified)	-7	62*	x	3	-21	32	61*
CC(=NCCN1CCN(C(=S)Nc2ccccc2)CC1)C1=C(O)CC(C)(C)CC1=O	9	3	-13	-12	15	11	x
COc1ccccc1C1(CC(=O)N2CCCCC2)CCOC(C(C)C)C1 (stereo unspecified)	35	48*	-1	-2	34	5	17
COCCn1c(N)c(N(Cc2ccccc2)C(=O)c2cc(=O)[nH]c3ccccc23)c(=O)[nH]c1=O	-9	41*	x	7	-7	10	-18
SMILES	tim10-1 inh	TIM10 inh	SKKanGAS inh	PfHsp90 yeast 2	tim23-1 inh	NLRP3 yeast inh	TIM10 conf
CCn1c2ccccc2c2cc(CNCc3ccc(OC)cc3OC)ccc21	2	49*	16	21	20	36	23
COc1ccccc1NC(=O)CSc1nnc(C)s1	16	0	-2	-5	16	9	x
CCN(c1ccc(NC(=O)COC(=O)CCC(=O)c2ccc(F)cc2)cc1)C(C)C	26	9	1	0	21	25	x
CCOC(=O)c1ccc(S(=O)(=O)n2c(CN3CCCCC3)nc3ccccc32)cc1	37	50*	16	-13	35	9	28
O=C(N/N=C/c1ccccn1)c1cc(-c2ccc(Cl)cc2)nc2ccccc12	19	47*	62*	99*	42	16	50*
COc1ccccc1NC(=O)Nc1ccc(Cc2ccncc2)cc1	32	44*	2	x	36	10	39*
O=C(CN1CCN(S(=O)(=O)c2ccc(Cl)cc2)CC1)Nc1ccc2c(c1)OCO2	34	-6	4	-19	32	10	x
CCN1CCN(C(=O)c2cc3cc4cc(OC)ccc4nc3s2)CC1	6	-6	1	-22	5	16	x
O=C(Nc1ccccc1)C1(c2ccccc2)CC1(Cl)Cl (stereo unspecified)	18	28	-2	60	28	18	x
O=C(COc1ccc(Cl)cc1)NCCCNC(=O)c1ccncc1	-23	-5	-18	-27	-19	2	x
Cc1ccc(-n2cc3c(-c4cccc(Br)c4)nnc(C)c3n2)cc1	35	44*	64*	5	41	25	31*
CC(=O)NNC(=S)NCCc1ccccc1	13	-22	-3	5	4	2	x
Cc1nc(NC(=O)c2ccccc2)sc1-c1csc(N)n1	35	44*	0	-27	26	17	24
CC(C)Cn1[nH]c2c3c(ccc2c1=O)C(=O)c1ccccc1C3=O	24	58*	17	-7	28	30	49*
COc1ccc(-c2nn(-c3ccccc3)cc2C(=O)Nc2nccs2)cc1	36	43*	-4	-25	45	16	30
COc1ccccc1-c1nc2ccccc2c(=O)n1NC(=O)c1cccs1	28	16	-13	0	16	-6	x
O=C(CCN1C(=O)c2ccccc2C1=O)NC(=S)Nc1cccc(Cl)c1	8	41*	-3	-11	1	26	25
COc1ccc(-c2cc3c(nn2)-c2ccccc2C3=O)cc1	18	42*	2	40	27	49	45*
CCOC(=O)N1CCN(C(=O)c2cccc(S(=O)(=O)Nc3ccc(Br)cc3)c2)CC1	16	4	-6	-34	7	16	x
CCn1cc(/C=C(\NC(=O)c2cc(OC)c(OC)c(OC)c2)C(=O)NCCN2CCOCC2)c2ccccc21	14	97*	1	26	-4	6	0
Cc1ccc(CC(=O)OCC(=O)NC2CCCC(C)C2C)cc1C (stereo unspecified)	24	50*	0	17	5	5	14
